In PubChem BioAssay AID1159580 (chemical genetic matrix, 2015):
“And” between values parts separate entries of the source, which are not always exact repeats. Equal entries are not always repeated. In all, about 5,500 compounds went through this assay and about 2,000 (36%) were called active. Another 18% or so got no clear call; they are omitted. Rule as the data show it: active = normalized growth mostly below about 0.91 (no sharp cut-off); inconclusive = no clear call, values can overlap the other calls; inactive = mostly above about 0.92. The list shows a part of the results.

Assay: chemical genetic growth profiling, strain panel (AID 1159580);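 also: tested at 20 µM; growth read once vehicle control cultures reached saturation at 30 °C; 1 = growth at the plate median or of vehicle wells; lower values mean less growth of the strain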
Settings: S. cerevisiae deletion strains, growth OD
[1] = locus YBR229C, strain ROT2, hits give low values
[2] = locus YDL101C, strain DUN1, hits give low values
[3] = locus YDR150W, strain NUM1, hits give low values
[4] = locus YHR030C, strain SLT2, hits give low values
[5] = locus YJR043C, strain POL32, hits give low values
[6] = locus YJR075W, strain HOC1, hits give low values
[7] = locus YLR039C, strain RIC1, hits give low values
[8] = locus YLR262C, strain YPT6, hits give low values
[9] = locus YPL241C, strain CIN2, hits give low values

Measured: normalized growth

CC1(C)CC23C(=O)CCC(O)C2(C)CCC13 (stereo not drawn)
inactive: locus YAL021C, strain ccr4, hits give low values 0.956 | locus YAL026C, strain drs2, hits give low values 0.989 | locus YAL030W, strain snc1, hits give low values 0.979 | locus YBL061C, strain skt5, hits give low values 0.99 | locus YBR009C, strain hhf1, hits give low values 1.02 | locus YBR021W, strain FUR4, hits give low values 0.995 | locus YBR023C, strain chs3, hits give low values 0.993 | locus YBR171W, strain sec66, hits give low values 0.974 | [1] 1.01 | locus YBR231C, strain swc5, hits give low values 1.01 | locus YBR279W, strain paf1, hits give low values 0.987 | locus YCL011C, strain gbp2, hits give low values 0.979 | locus YCL016C, strain dcc1, hits give low values 0.967 | locus YCL029C, strain bik1, hits give low values 1 | locus YCL069W, strain vba3, hits give low values 0.984 | locus YCR088W, strain abp1, hits give low values 0.985 | locus YDL005C, strain med2, hits give low values 0.97 | locus YDL035C, strain GPR1, hits give low values 1.01 | locus YDL040C, strain nat1, hits give low values 0.991 | locus YDL074C, strain BRE1, hits give low values 1.05 | [2] 1.04 | locus YDL185W, strain tfp1, hits give low values 1.01 | locus YDL192W, strain arf1, hits give low values 1 | locus YDR001C, strain nth1, hits give low values 0.986 | locus YDR069C, strain doa4, hits give low values 0.967 | locus YDR101C, strain arx1, hits give low values 0.983 | locus YDR137W, strain rgp1, hits give low values 0.974 | [3] 1 | locus YDR159W, strain sac3, hits give low values 0.988 | locus YDR162C, strain NBP2, hits give low values 1.01 | locus YDR195W, strain ref2 0.957 | locus YDR297W, strain sur2, hits give low values 1.01 | locus YDR318W, strain mcm21, hits give low values 1 | locus YDR334W, strain swr1, hits give low values 0.978 | locus YDR335W, strain msn5, hits give low values 0.989 | locus YDR388W, hits give low values 1.02 | locus YDR392W, strain spt3, hits give low values 0.939 | locus YDR502C, strain sam2, hits give low values 1.03 | locus YEL003W, strain gim4, hits give low values 0.989 | locus YEL037C, strain rad23, hits give low values 0.981 | locus YEL061C, strain CIN8 (second series), hits give low values 0.985 | locus YER015W, strain faa2, hits give low values 0.989 | locus YER016W, strain bim1, hits give low values 0.961 | locus YER110C, hits give low values 1.03 | locus YER111C, strain swi4, hits give low values 0.971 | locus YER155C, strain BEM2 (second series), hits give low values 0.985 | locus YER155C, strain BEM2, hits give low values 1 | locus YER167W, strain BCK2, hits give low values 0.997 | locus YFR010W, strain ubp6, hits give low values 1 | locus YGL078C, strain dbp3, hits give low values 1.02 | locus YGL086W, strain mad1, hits give low values 1.01 | locus YGL167C, strain pmr1, hits give low values 0.976 | locus YGL173C, strain kem1, hits give low values 0.978 | locus YGL227W, strain vid30, hits give low values 0.983 | locus YGL240W, strain doc1, hits give low values 1.01 | locus YGL248W, strain PDE1, hits give low values 1.06 | locus YGL253W, strain hxk2, hits give low values 0.984 | locus YGR135W, strain pre9, hits give low values 1.08 | locus YGR252W, strain gcn5, hits give low values 1.05 | locus YHR013C, strain ard1, hits give low values 0.952 | locus YHR027C, strain rpn1, hits give low values 0.987 | [4] 1 and 1.03 | locus YHR079C, strain IRE1 (second series), hits give low values 1.01 | locus YHR079C, strain IRE1, hits give low values 1.04 | locus YHR094C, strain hxt1, hits give low values 1.01 | locus YHR129C, strain ARP1, hits give low values 1.01 | locus YHR142W, strain chs7, hits give low values 0.96 | locus YHR200W, strain rpn10, hits give low values 1.02 | locus YIL066C, strain RNR3, hits give low values 1.01 | locus YIL073C, strain SPO22, hits give low values 1.08 | locus YIL125W, strain kgd1, hits give low values 0.998 | locus YIR030C, strain dcg1, hits give low values 1.02 | locus YJL092W, strain hpr5, hits give low values 0.994 | locus YJL095W, strain BCK1 (second series), hits give low values 0.98 | locus YJL095W, strain BCK1, hits give low values 1.1 and 1.04 | locus YJL115W, strain asf1, hits give low values 0.97 | locus YJL129C, strain trk1, hits give low values 0.955 | locus YJL134W, strain LCB3, hits give low values 1.01 | locus YJL154C, strain vps35, hits give low values 0.969 | locus YJL164C, strain tpk1, hits give low values 0.997 | locus YJL166W, strain qcr8, hits give low values 1.01 | locus YJL168C, strain set2, hits give low values 0.996 | locus YJL187C, strain SWE1 (second series), hits give low values 1.05 | [5] 0.983 | locus YJR066W, strain TOR1, hits give low values 0.972 | [6] 1.03 | locus YKL009W, strain mrt4, hits give low values 1.03 | locus YKL068W, hits give low values 1 | locus YKL085W, strain MDH1 (second series), hits give low values 1.01 | locus YKL085W, strain MDH1, hits give low values 1.01 | locus YKL160W, strain elf1, hits give low values 0.974 | locus YKL190W, strain CNB1, hits give low values 1.01 | locus YKR001C, strain vps1, hits give low values 1.04 | locus YKR026C, strain gcn3, hits give low values 0.99 | locus YKR091W, strain srl3, hits give low values 0.989 | locus YLL001W, strain dnm1, hits give low values 0.99 | locus YLL026W, hits give low values 0.994 | locus YLL041C, strain sdh2, hits give low values 0.985 | locus YLR027C, strain aat2, hits give low values 0.992 | [7] 1.13 | locus YLR058C, strain SHM2, hits give low values 1.03 | locus YLR102C, strain apc9, hits give low values 1 | locus YLR113W, strain HOG1, hits give low values 1.03 | locus YLR221C, strain rsa3, hits give low values 1.01 | locus YLR258W, strain gsy2, hits give low values 0.984 | locus YLR262C, strain YPT6 (second series), hits give low values 1.01 | [8] 1.07 | locus YLR268W, strain sec22, hits give low values 0.995 | locus YLR320W, strain mms22, hits give low values 0.997 | locus YLR330W, strain CHS5, hits give low values 1.02 | locus YLR342W, strain FKS1 (second series), hits give low values 1.01 | locus YLR342W, strain FKS1, hits give low values 0.977 | locus YLR357W, strain rsc2, hits give low values 0.956 | locus YLR370C, strain arc18, hits give low values 0.981 | locus YLR371W, strain rom2, hits give low values 0.995 | locus YLR384C, strain iki3, hits give low values 0.952 | locus YLR418C, strain cdc73, hits give low values 1.05 | locus YML016C, strain PPZ1, hits give low values 1.02 | locus YML032C, strain rad52, hits give low values 1.01 | locus YML120C, strain ndi1, hits give low values 0.984 | locus YML124C, strain tub3, hits give low values 1 | locus YMR058W, strain fet3, hits give low values 0.987 | locus YMR078C, strain ctf18, hits give low values 1.02 | locus YMR125W, strain sto1, hits give low values 0.986 | locus YMR129W, hits give low values 0.981 | locus YMR205C, strain PFK2, hits give low values 0.999 | locus YMR223W, strain ubp8, hits give low values 1.02 | locus YMR231W, strain pep5, hits give low values 0.991 | locus YMR307W, strain GAS1, hits give low values 1.08 | locus YNL067W, strain RPL9B, hits give low values 1.03 | locus YNL071W, strain lat1, hits give low values 0.991 | locus YNL183C, strain NPR1, hits give low values 0.973 | locus YNL209W, strain ssb2, hits give low values 0.988 | locus YNL233W, strain BNI4, hits give low values 1.06 | locus YNL248C, strain rpa49, hits give low values 0.951 | locus YNL250W, strain rad50, hits give low values 1.02 | locus YNL271C, strain bni1, hits give low values 0.999 | locus YNL298W, strain CLA4, hits give low values 1.01 | locus YNL307C, strain MCK1, hits give low values 1.02 | locus YNL322C, strain KRE1 (second series), hits give low values 1 | locus YNR049C, strain mso1, hits give low values 0.972 | locus YNR052C, strain pop2, hits give low values 1.03 | locus YOL012C, strain htz1 1.22 | locus YOL147C, strain pex11, hits give low values 1.02 | locus YOR001W, strain rrp6, hits give low values 1.02 | locus YOR061W, strain CKA2, hits give low values 1.01 | locus YOR069W, strain VPS5, hits give low values 1.01 | locus YOR070C, strain gyp1, hits give low values 0.987 | locus YOR080W, strain dia2, hits give low values 0.981 | locus YOR083W, strain WHI5, hits give low values 0.979 | locus YOR106W, strain vam3, hits give low values 0.962 | locus YOR136W, strain idh2, hits give low values 1.01 | locus YOR144C, strain elg1, hits give low values 1.01 | locus YOR184W, strain ser1, hits give low values 0.994 | locus YOR231W, strain MKK1, hits give low values 1.05 | locus YOR265W, strain rbl2, hits give low values 1 | locus YOR270C, strain vph1, hits give low values 0.976 | locus YOR290C, strain snf2, hits give low values 0.977 | locus YOR316C, strain cot1, hits give low values 1.01 | locus YPL051W, strain arl3, hits give low values 0.987 | locus YPL078C, strain atp4, hits give low values 0.981 | locus YPL106C, strain sse1, hits give low values 0.97 | locus YPL240C, strain hsp82, hits give low values 1 | [9] 1.01 | locus YPL256C, strain CLN2, hits give low values 1.04 | locus YPR119W, strain clb2, hits give low values 1 | locus YPR141C, strain kar3, hits give low values 1 | locus YPR163C, strain tif3, hits give low values 1.01 | locus YPR167C, strain met16, hits give low values 1.03 | strain wtn01, hits give low values 0.984

Cc1cc(S(=O)(=O)NCCNc2nccc(C(F)(F)F)n2)c(C)cc1Cl
inactive: locus YAL013W, strain DEP1, hits give low values 1.01 | [1] 1.02 | locus YCL061C, strain MRC1, hits give low values 1.01 | [2] 1.01 | locus YDL134C, strain PPH21, hits give low values 0.998 | [3] 0.933 | locus YEL061C, strain CIN8, hits give low values 1.02 | locus YGR078C, strain PAC10, hits give low values 1 | locus YGR229C, strain SMI1, hits give low values 1.02 | [4] 0.957 | locus YHR087W, strain rtc3, hits give low values 1.01 | [5] 1.01 | [6] 1 | [7] 0.991 | locus YLR058C, strain SHM2 (second series), hits give low values 1.02 | locus YLR085C, strain ARP6, hits give low values 1.01 | [8] 1.01 | locus YML094W, strain GIM5, hits give low values 0.992 | locus YMR219W, strain ESC1, hits give low values 1.01 | locus YMR263W, strain SAP30, hits give low values 0.921 | locus YNL153C, strain GIM3, hits give low values 1.02 | locus YNL298W, strain CLA4 (second series), hits give low values 0.982 | locus YNL322C, strain KRE1, hits give low values 1.01 | locus YNR030W, strain Alg12, hits give low values 1.02 | locus YOL006C, strain TOP1, hits give low values 1.02 | locus YPL055C, strain LGE1, hits give low values 1.01 | [9] 1.06 | locus YPR135W, strain CTF4, hits give low values 0.966
